# Assay results reported in PubChem BioAssay AID1865 (National Center for Advancing Translational Sciences (NCATS), 2009).
# Out of some 280,000 compounds screened, about 540 (0.19%) were called active. Inconclusive results (about 2%) are left out. The full list was thinned out, with actives kept by preference. Unmarked numbers belong to inactive results. Calls come from the whole dose curve; as a rule, active = well fitted activation curve with a large enough effect; inconclusive = small, poorly fitted or top-dose-only effect; inactive = flat fitted curve, though single readings scatter.
# Assay: Quantitative High-Throughput Screen for Regulators of Epigenetic Control; note: nearly all actives have a fitted effect of over 60% in size; for GFP activation: % of control where 0% means no effect
# Conditions: murine LDR cells, GFP reporter derepression, 30 h; series mostly up to 53.9 µM; GFP activation: at the top concentration
# Method in brief: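 In this reporter-derepression format, murine cells bearing a silenced integrated CMV-GFP locus incubate with test compound (30 h, 37 C), then are washed and imaged; fluorescent objects of 20–120 um count as induced cells.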
# Potency is the fitted concentration of half-maximal effect.
Structure (SMILES),GFP activation [%],Potency
CC1(C)N=C(SCc2ccccc2Cl)c2ccccc2N1,0,–
CCc1cc2c(cc(C(=O)OC)n2Cc2nc(-c3ccc(C)cc3)oc2C)s1,2.7,–
Cc1ccccc1C(=O)Nc1sc2c(c1C(=O)N1CCC(C)CC1)CCCC2,4.81,–
COc1ccc(CCNC(=O)CCCn2c(=O)c3ccccc3n(Cc3ccc(C)cc3)c2=O)cc1OC,0,–
CSc1ccc(C2c3c(oc4ccccc4c3=O)C(=O)N2CCCN2CCOCC2)cc1 (stereo unspecified),-0.962,–
COc1cccc(N=C2SC(C(=O)Nc3cccc(Cl)c3)CC(=O)N2C)c1 (stereo unspecified),-1.59,–
Cc1c(Cl)cccc1NC(=O)Cn1cc(C(=O)c2cccs2)c2ccccc21,2.88,–
Cc1ccc2nc(/C(C#N)=C/c3ccccc3F)[nH]c2c1,-1.59,–
COc1cc(N2CCCC2)c(OC)cc1/C=C(/C#N)c1cccc(Br)c1,–,3.55 µM (active)
CC(C)c1ccc(S(=O)(=O)Nc2ccc(O)c(Sc3nc4ccccc4s3)c2)cc1,-3.44,–
CC1Cc2cc(S(=O)(=O)CCC(=O)Nc3ccc(F)c(Cl)c3)ccc2N1C(=O)C1CC1 (stereo unspecified),-0.364,–
COc1ccc(CCNc2ncnc3c2cnn3-c2ccc(C)cc2)cc1,1.31,–
O=C1NCC(=O)N(Cc2ccccc2)/C1=C/c1ccccc1,-0.292,–
Cc1oc(-c2ccccc2F)nc1CN1CCC(C(=O)NCCc2ccc(Cl)cc2)CC1,-1.11,–
O=C(Nc1c(-c2ccc(F)cc2)nc2ccccn12)c1cccc(F)c1,0.225,–
Cc1ccc(-c2cnc(NCc3ccc(C(C)C)cc3)n2C)cc1,-0.242,–
COc1ccc(Cn2c(=O)c3oc4ccccc4c3n(CC(=O)Nc3ccc(F)cc3F)c2=O)cc1,–,11.2 µM (active)
Cc1cc2oc(C(=O)N(Cc3ccc(Cl)cc3)Cc3ccco3)c(C)c2cc1Cl,-1.85,–
COc1ccc(OC)c(NC(=O)C2CCCN(S(=O)(=O)c3ccc4c(c3)CCCC(=O)N4)C2)c1 (stereo unspecified),0.833,–
NNC(=O)c1oc2nc(-c3ccccc3)cc(-c3ccco3)c2c1N,0.0322,–
CC(=O)c1ccc(NC(=O)CCc2nc(-c3ccc(C)cc3)no2)cc1,-1.54,–

Structure (SMILES),GFP activation [%],Potency
CSc1ccccc1-c1nnc(NC(=O)c2ccc3c(c2)OCCO3)o1,-1.64,–
CN(C)S(=O)(=O)c1cccc(NC(=S)N/N=C/C(=O)c2ccccc2)c1,0,–
CCN1/C(=C/C(=S)Nc2ccccc2)Sc2ccccc21,0.971,–
CCCCCn1c(=O)[nH]c2cc(C(=O)Nc3ccc(F)cc3)ccc2c1=O,-4.84,–
O=C(Cn1nc(Cc2cccnc2)c2ccccc2c1=O)N1CCN(c2ccccc2F)CC1,-5.16,–
Cc1ccc(-n2c3nc(=O)[nH]c(=O)c-3cc3c(Cl)cccc32)cc1,0.833,–
O=c1nc2s/c(=C\c3ccco3)c(=O)n2nc1Cc1ccccc1,-0.952,–
CCCCOc1ccc(CN2C(=O)C(=O)c3cc(Br)cc(C)c32)cc1OC,-3.95,–
OCc1cnc(SCc2ccc(F)cc2)n1Cc1ccc(F)cc1,0.584,–
N#Cc1ccccc1Cn1cnc2nc3c(cc2c1=O)CCCC3,0,–
CCOC(=O)c1c(C)[nH]c(CCC(=O)NCCCN2CCN(c3cc(C)ccc3C)CC2)c1C,-0.109,–
Cc1ccc(S(=O)(=O)c2nc(-c3ccco3)oc2SCC(=O)Nc2ccc(F)cc2)cc1,11.1,–
CCN1CCN(CCNC(=O)c2ccc(/C=C3/Sc4ccccc4N(Cc4cccc(C)c4)C3=O)cc2)CC1,4.88,–
Cc1cccc(C)c1-n1ncc(C(=O)NCCCN2CCCCC2)c1C1CCN(C(=O)OC(C)(C)C)CC1,0,–
Nc1ccc2c3c(cccc13)C(=O)NC2=O,–,17.8 µM (active)
Cc1cccc(CCNC(=O)c2ccc3c(c2)nc2n3CCC(C)C2)c1 (stereo unspecified),12.7,–
Cc1ccc(/C=N/NC(=S)Nc2cccc(S(=O)(=O)N(C)C)c2)o1,–,3.98 µM (active)
CNC(=O)c1ccc(-c2nc(CN3CCc4ccccc43)c(C)o2)cc1,-1.24,–
CC(C)(C)OC(=O)N1CCC(c2c(C(=O)N3CCN(c4cccc(Cl)c4)CC3)cnn2-c2cccc(Cl)c2)CC1,-1.27,–
COc1ccccc1NC(=O)c1ccc(C)s1,0,–
Cc1ccc2nc(/C(C#N)=C/c3ccc(-c4ccc(C(=O)OC(C)C)cc4)o3)[nH]c2c1,–,1.41 µM (active)

Structure (SMILES),GFP activation [%],Potency
COc1ccc(NC(=O)CCNS(=O)(=O)c2ccc3c(c2)CCCC(=O)N3)cc1Cl,-1.27,–
CC(C)c1ccc2oc(-c3cc(NC(=O)c4cccs4)ccc3Cl)nc2c1,-1.08,–
Fc1ccc(Nc2nc(SCc3ccccc3Cl)nc3ccccc23)cc1,0,–
CCn1c(/C=C/c2ccc([N+](=O)[O-])o2)nc2ccccc2c1=O,–,3.55 µM (active)
CC(=O)Nc1ccc(/C=N/NC(=O)c2cccs2)cc1,1.14,–
CCN1/C(=C\c2ccc3ccccc3[n+]2CC)Sc2cc(C)ccc21,–,0.562 µM (active)
Cc1cc(C(=O)Nc2cccc(C(F)(F)F)c2)c2c(C)nn(-c3cccc(F)c3)c2n1,-1.27,–
CC1CCC(N2CC(=O)N(CCC3=CCCCC3)C(c3ccc(F)cc3)C2=O)CC1 (stereo unspecified),0.552,–
CN1CCN(c2oc(-c3ccc(COc4ccc(Cl)cc4)o3)nc2C#N)CC1,0,–
CCOC(=O)c1c(C)nc2c(c1C)c(=O)oc1ccccc12,-1.99,–
Cc1ccc2nc(/C(C#N)=C\c3ccc(OC(=O)c4cccs4)cc3)[nH]c2c1,5.06,–
N#Cc1c(-c2ccc(F)cc2)cc(C2CC2)nc1SCC(=O)c1cccs1,–,10 µM (active)
COc1ccc(Cn2c(C(=O)O)c(CNCc3cccc(OC)c3)c3ccc(C)cc32)cc1,0,–
Cc1nn(C)cc1N1C(=O)c2cccc3c(N)ccc(c23)C1=O,2.11,–
CCc1ccc(C2CC(=O)c3c([nH]c(C(=O)OCc4ccc(C)cc4)c3C)C2)cc1 (stereo unspecified),0.291,–
CN(C)c1ccc(/C=C2\NC(=S)N(Cc3ccccc3)C2=O)cc1,–,7.08 µM (active)
Cc1ccc(NC(=O)Cc2ccc(NC(=O)N3CCCCc4ccccc43)cc2)cc1,0.833,–
Cc1cccc(C(CC(=O)NCC2(c3ccccc3)CCCC2)c2ccccc2)c1O (stereo unspecified),-0.962,–
CCCCCCc1ccc(O)cc1O,13.1,–
